Assay outcomes from PubChem BioAssay.
This is a sample that favours compounds with a hit; in the whole collection about 22% have one here.
CYP2C9 inhib – blocks human cytochrome P450 2C9. AID 777. inhibition, % at 5 µM. P11712. 20% of 96,000 active. CYP2C9 Supersomes, luciferin-H conversion, luminescence;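 active = blocking of liver enzyme CYP2C9 beyond about 50% at 5 µM, limit read from the data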
Target sequence (P11712 whole entry, looked up): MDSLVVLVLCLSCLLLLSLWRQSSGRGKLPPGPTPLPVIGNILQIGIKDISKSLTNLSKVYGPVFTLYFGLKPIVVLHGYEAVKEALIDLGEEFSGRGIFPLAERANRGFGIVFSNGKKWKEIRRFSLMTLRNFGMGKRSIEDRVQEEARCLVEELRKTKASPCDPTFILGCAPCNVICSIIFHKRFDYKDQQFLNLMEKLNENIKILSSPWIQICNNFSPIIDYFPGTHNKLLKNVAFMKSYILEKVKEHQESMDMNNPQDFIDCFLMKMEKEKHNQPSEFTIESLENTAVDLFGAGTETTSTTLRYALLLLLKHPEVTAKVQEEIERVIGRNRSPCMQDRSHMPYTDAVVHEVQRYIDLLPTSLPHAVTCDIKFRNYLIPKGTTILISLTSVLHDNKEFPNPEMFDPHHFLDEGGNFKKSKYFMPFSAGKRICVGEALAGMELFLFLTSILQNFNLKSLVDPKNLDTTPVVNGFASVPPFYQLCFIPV
CYP2C19 inh – blocks human cytochrome P450 2C19; 21% of 96,000 active; CYP2C19 Supersomes, luciferin-H EGE luminescence, 30 min; inhibition, % at 5 µM;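 active = CYP2C19 inhibition above a set limit at 5 µM in the primary screen, cut at about 50% in these data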
CYP2C19 activ – activators of human cytochrome P450 2C19; P33261; recombinant CYP2C19, luciferin-H EGE luminescence; hits give high values; 0 = fully inhibited enzyme, 1 = untreated enzyme; activation factor at 5 µM; 96,000 tested, under 10 active;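 active = activation factor of at least 2 at 5 µM in the primary screen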
CYP2C9 activ – activators of human CYP2C9; P11712; recombinant CYP2C9, luciferin-H conversion, luminescence; hits give high values; factor 1 = untreated enzyme, 0 = blocked; activation factor at 5 µM; 1.4% of 96,000 active; AID 1024;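 active = activation factor of 2 or more for CYP2C9 at a 5 µM dose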
Measles CPE – protection of cells from measles virus; protection (pct of control), % at 4 µM; 1.5% of 140,000 active; Measles virus-infected cells, CPE protection, absorbance; in the data active = protection mostly above about 24%, no sharp cut-off; inactive = mostly below about 26%
Hits are given with their value; . = inactive; / = no result given.

SMILES | CYP2C9 inhib | CYP2C19 inh | CYP2C19 activ | CYP2C9 activ | Measles CPE
COc1cccc(N2CCN(Cc3cccnc3)CC2)c1 | . | 66.8 | . | . | .
CCc1ccc(-c2cc(-c3n[nH]c(=S)n3CC)c3ccccc3n2)cc1 | / | / | / | / | .
Nc1nn(S(=O)(=O)c2cccc3nsnc23)cc1-c1ccc(Br)cc1 | 99.6 | 99.8 | . | . | .
CCCCCCNC(=O)c1c(O)c2ccccc2[nH]c1=O | . | . | . | . | .
CCC(=O)c1ccc(OCC(O)CN2CCOCC2)cc1 (configuration not stated) | . | . | . | . | .
O=C(NCc1n[nH]c(=S)n1-c1ccc(F)cc1)c1ccc(S(=O)(=O)N2CCCC2)cc1 | . | . | . | . | .
COc1cccc(C2CC(c3c(Cl)cccc3Cl)n3nc(N)nc3N2)c1 (configuration not stated) | . | . | . | . | .
CN(C(=O)c1ccc2c(c1)OCO2)C1(C(=O)NC2CCCC2)CCCCC1 | . | . | . | . | .
O=C1CC(=O)CC(c2ccccc2Cl)C1 | / | / | / | / | .
CCOC(=O)c1ccc(NC(=O)Cn2cc3c(n2)CCC(C)C3)cc1 (configuration not stated) | . | . | . | . | .
CCOc1cc(CNCc2ccncc2)cc(Br)c1OCc1ccc(F)cc1 | 91.0 | 80.5 | . | . | .
C=CCn1c2ccccc2c2nnc(SCC(=O)NC(C(=O)OC)C(C)C)nc21 (configuration not stated) | 90 | 100 | . | . | .
CCOC(=O)C(/C=N/c1cc(C)nn1-c1ccccc1)=C(\C)O | 70 | 59 | . | . | .
COc1ccc(OC)c(S(=O)(=O)NCCO)c1 | . | . | . | . | .
CCCOc1cc(N(CC)CC)ccc1/C=C(/C#N)c1nc2ccc(C)cc2[nH]1 | 58 | . | . | . | .
CCCCCC(=O)NNC(=O)c1ccc(-c2ccccc2)cc1 | . | . | . | . | .
O=C(O)c1ccc(-c2ccco2)n1Cc1ccccc1 | 71 | . | . | . | .
COc1ccc(Oc2ncc(CN3CCN(c4ccccc4)CC3)s2)cc1 | 93 | 82 | . | . | .
CCOC(=O)C1CCN(C(=O)Nc2ccc3snnc3c2)CC1 | . | 50.6 | . | . | .
Nc1ccc2oc(=O)c3ccccc3c2c1 | . | 59 | . | . | .
O=C1C2=C(NC(=S)NC2c2ccc(Cl)cc2)NC(c2ccc(Cl)cc2)N1c1ccc(Cl)cc1 (configuration not stated) | . | . | . | . | .
C=CCN1C(=O)C(O)(CC(=O)c2ccc(OC)cc2OC)c2cc(Br)ccc21 (configuration not stated) | 82 | 63 | . | . | .
CC1=CC(c2ccc(Cl)cc2)n2nc(NS(=O)(=O)c3ccc(C)cc3)nc2N1 (configuration not stated) | 70 | . | . | . | .
CCCC(=O)Nc1ccc(C(=O)NNC(=O)COc2ccc(Br)c(C)c2)cc1 | . | . | . | . | .
CC(=O)N(CC(=O)O)c1ccccc1C(=O)O | . | . | . | . | .
SMILES | CYP2C9 inhib | CYP2C19 inh | CYP2C19 activ | CYP2C9 activ | Measles CPE
COc1ccc(CCNC(=O)CN(C)S(=O)(=O)c2cccc3nsnc23)cc1OC | . | . | . | . | .
CN(C)S(=O)(=O)N1CCCN(S(=O)(=O)N(C)C)CC1 | . | . | . | . | .
O=C(O)c1ccccc1NCc1ccncc1 | 76 | . | . | . | .
Cc1cc(C(=O)OCC(=O)Nc2cccc(S(=O)(=O)N3CCOCC3)c2)c(C)o1 | 83.4 | 72.7 | . | . | .
CN(CCO)c1nc(N)c2c(N)nc3c(c2c1C#N)CC(=O)N3C1CCCC1 | 74.6 | . | . | . | .
Cc1ccc(NC(=O)C2CCCN(S(=O)(=O)c3cnc[nH]3)C2)cc1C (configuration not stated) | 86 | 90 | . | . | .
CC1=[N+]([O-])C(C)(C)C(c2ccc(Br)cc2)=[N+]1[O-] | / | / | / | / | .
COc1ccc(S(=O)(=O)C(C#N)c2nc3ccccc3nc2N2CCCCC2)cc1 (configuration not stated) | 64.0 | 56.9 | . | . | .
CCn1c(CCC(=O)Nc2nc3c(s2)CCCC3)nc2cc(S(=O)(=O)N(C)C)ccc21 | 91 | 75 | . | . | .
CCOc1ccc(N=C(NC#N)SCC)cc1 | / | / | / | / | .
Cc1csc2c(=O)n3c(nc12)CCCCC3 | . | . | . | . | .
CN(C)S(=O)(=O)N(CC(=O)Nc1cccc(F)c1)c1ccccc1 | 57 | . | . | . | .
Cc1csc(NC(=O)CSc2nnc(NC(=O)COc3ccc(Cl)cc3)s2)n1 | / | / | / | / | .
CCCCOC(=O)CSc1n[nH]c(=O)[nH]c1=O | . | . | . | . | .
O=C1CSC(c2ccc3c(c2)OCO3)N1c1ccc(Oc2ccccc2)cc1 (configuration not stated) | 59.6 | . | . | . | .
O=C(CCC1=NS(=O)(=O)c2ccccc2N1)NC1CCCCCCC1 | . | . | . | . | .
COc1cc(S(=O)(=O)NC2CCCCC2C)ccc1Cl (configuration not stated) | . | 97.1 | . | . | .
Cc1ccc(NC(=O)CSc2nnc(C3CCCCC3)n2N)cc1F | 72 | 85 | . | . | .
COc1ccc(CN2C(=O)c3ccccc3C(/C=N\OCc3ccc(C)cc3)C2=O)cc1 (configuration not stated) | 73 | . | . | . | .
CC(C)CC(=O)OCC(=O)Nc1ccccc1Sc1ccccc1 | / | / | / | / | .
C=CCC1(O)CC(c2ccco2)NC(c2ccco2)C1CCC (configuration not stated) | . | . | . | . | .
COc1ccc(-c2oc3ncn4nc(Cc5ccccc5)nc4c3c2-c2ccc(OC)cc2)cc1 | . | . | . | . | .
CC1(C)CC(=O)C2=C(C1)OC(c1cccs1)C(C#N)=C2N (configuration not stated) | 68 | 83 | . | . | .
Cn1nc(C(F)(F)F)c(C#N)c1N1CCN(c2ccccc2)CC1 | 71.7 | 69.4 | . | . | .
Cn1c(SCC(=O)c2ccccc2)nnc1-c1ccco1 | / | / | / | / | .
SMILES | CYP2C9 inhib | CYP2C19 inh | CYP2C19 activ | CYP2C9 activ | Measles CPE
Cc1nn(Cc2c(Cl)cccc2Cl)c(C)c1NC(=O)c1cnn2c(C(F)F)cc(-c3ccccc3)nc12 | 63 | . | . | . | .
COc1ccccc1OCCn1c(C(C)O)nc2ccccc21 (configuration not stated) | . | 85.2 | . | . | 75.9
O=S(=O)(c1cccs1)N1CCCc2ccccc21 | . | 85 | . | 2.1 | .
COc1ccc(N(C)S(=O)(=O)c2cccc(C(=O)NCC3CCCO3)c2)cc1 (configuration not stated) | 63.2 | . | . | . | .
O=C(c1ccc(F)cc1)N1CCN(c2ncccn2)CC1 | . | 53 | . | . | .
COc1ccc(N/C(C)=C2/C(=O)C(=O)N(CCO)C2c2ccc([N+](=O)[O-])cc2)cc1 (configuration not stated) | . | . | . | . | .
COc1ccc(Cn2nnnc2C(c2cc3cc(C)ccc3[nH]c2=O)N2CCOCC2)cc1 (configuration not stated) | . | . | . | . | .
O=C(Nc1ccc(Br)cc1)N1CCCCCCC1 | . | 93 | . | . | .
